Sa ugtP lethal = growth inhibition of S. aureus ugtP deletion strain; growth inhibition, % (test concentration not listed); AID 1259309; S. aureus RN4220 ugtP deletion, OD600 growth, 16 h; 330,000 tested, 0.54% active; in the data active = growth inhibition above about 68%;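 also: plate controls were untreated wells for no effect and antibiotic for full effect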
CCHFV vOTU inh = CCHFV vOTU protease inhibition. Pep-AMC fluorescence. inhibition, % at 11.5 µM. 370,000 tested, 0.55% active. AID 651958; in the data active = inhibition above about 30%; also: 0% = vehicle wells with enzyme and 100% = no enzyme wells
RN4220 kill = kills Staphylococcus aureus RN4220 | S. aureus RN4220 growth, OD600, 16 h | 330,000 tested, 0.33% active | inhibition, % (no concentration beside the values) | AID 1259311; in the data active = inhibition above about 85%;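 also: plate controls were untreated cells for no effect and reference antibiotic for full effect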
Mtb hypoxia inh = reduces hypoxia-regulated biosensor signal in M. tuberculosis. M. tuberculosis hypoxia-regulated fluorescent reporter, fluorescence. fluorescence inhibition, % (concentration not given with the values). 300,000 tested, 0.1% active; in the data active = fluorescence inhibition mostly above about 23%, no sharp cut-off; inactive = mostly below about 17%
SSB-PriA inh = K. pneumoniae PriA-SSBct interaction inhibition. 430,000 tested, 0.6% active. AID 1272365. AlphaScreen SSBct-PriA binding, biotinylated peptide. inhibition, % at 33 µM; in the data active = inhibition mostly above about 37%, no sharp cut-off; inactive = mostly below about 20%;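 also: plate controls were negative control peptide for no effect and reference peptide for full effect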
An asterisk follows results filed as active; / = no result shown; + = active, no number. A selection: hits, their analogues and other compounds. The true share with any hit is near 1.4%.

SMILES	Sa ugtP lethal	CCHFV vOTU inh	RN4220 kill	Mtb hypoxia inh	SSB-PriA inh
CN1C(=O)N(C)C(=O)C2(Cc3cc(N)ccc3N3CCN(c4ccccc4F)CC32)C1=O (centres undefined)	/	7.3	/	/	/
O=C(CCl)c1ccc2c(c1)CCN2C(=O)C1CCCCC1	99.1*	-8.4	98.2*	9.2	-0.4
COc1ccc(C=NNc2cc(C)nc3ccc(OC)cc23)c(OC)c1	-9.2	/	7.8	/	40.9*
COc1ccc2oc(-c3csc(NC(=O)c4ccnn4C)n3)cc2c1	/	/	/	/	6.0
Nc1ccc(/C=C/c2ccccc2)cc1	/	/	/	/	40.0*
O=C(NCc1cccc2ccccc12)N1CCOC2(CCOCC2)C1	/	/	/	/	-3.0
CC1CCN(C(=O)CSc2c(-c3ccccc3)[nH]c3ccccc23)CC1	/	/	/	/	4.0
CCOC(=O)N1CCN(C(=O)c2cc(C)no2)CC1	9.0	6.2	1.6	5.0	98.2*
COc1ccccc1OCC(=O)N1CC[C@H](S(=O)(=O)c2ccc(Cl)cc2)C1	/	/	/	/	-4.0
O=C(CSc1n[nH]c(-c2ccccn2)n1)Nc1ccc(Cl)cc1	/	-0.5	/	/	-24.3
O=C(Nc1cccc(C(F)(F)F)c1)c1cccnc1N1CCN(c2ccccc2)CC1	92.1*	-2.7	-9.7	2.6	3.7
CCOc1ccc(NC(=O)CN(C)C(=O)c2ccc(OCc3ccccc3)c(OC)c2)cc1OCC	2.4	14.3	-1.0	4.4	42.4*
CCCSC(=S)c1c(C)[nH]n(-c2ccccc2)c1=O	89.8*	17.6	90.8*	10.3	4.7
O=C1CCc2cc(S(=O)(=O)NCCn3ccc(-c4ccsc4)n3)cc3c2N1CC3	/	/	/	/	-8.0
Cc1cccc(C)c1OC(=O)C(c1ccccc1)c1ccccc1	96.3*	-6.2	0.4	9.4	-51.1
c1ccc(CCSc2nccn2-c2ccccc2)cc1	10.0	5.8	4.9	/	61.7*
CCCOc1ccc(C(=O)O/N=C(\CC)c2ccc(C)cc2)cc1	/	19.8	/	/	/
NC(=O)CSc1cccc2cccnc12	/	/	/	/	64.5*
Cc1ccc(-n2nc(-c3ccccc3)cc2Nc2ccccc2N)cc1	11.7	-8.0	2.3	6.3	36.1
O=C(c1cc(C2CC2)on1)N1CCOC2(CCOCC2)C1	/	/	/	/	-7.0
CC(NCCS(=O)(=O)c1ccc(Cl)cc1)c1cccc(Cl)c1 (centres undefined)	1.1	5.9	9.9	7.4	-21.5
O=C(NC(=S)Nc1ccc(S(=O)(=O)Nc2nccs2)cc1)c1ccccc1	91.4*	-8.9	14.3	15.5	-7.5
COc1ccc(N[C@@H]2CCN3C(=O)c4ccccc4[C@@H]3C[C@H]2O)cc1	-0.6	14.0	4.1	2.9	-4.4
CCn1nc(C)c(C=NNC(=O)Cn2nc(C)cc2C)c1C	/	/	/	/	-0.1
Cc1[nH]n(-c2ccccc2)c(=O)c1C=NNc1nncc(-c2ccccc2)n1	98.2*	/	96.3*	-8.9	96.7
SMILES	Sa ugtP lethal	CCHFV vOTU inh	RN4220 kill	Mtb hypoxia inh	SSB-PriA inh
Cc1cccc(CCN=c2c([N+](=O)[O-])nn(-c3ccccc3)n2O)c1	22.3	-3.2	9.4	16.6	39.5*
CCCN(C(=O)Cc1nc(N)n[nH]1)C1(C(=O)Nc2ccccc2C)CCCCC1	-2.9	-4.5	4.2	/	5.9
CC(OC(=O)CNS(=O)(=O)c1ccc2ccccc2c1)C(=O)N(C)c1ccccc1 (centres undefined)	-1.5	-0.9	0.4	0.2	0.7
N#Cc1nc(-c2ccc(F)cc2)oc1N1CCCCC1	-5.0	-73.1	5.3	-9.6	10.2
Nc1nc(-c2ccccn2)nc(N)c1Cc1ccccc1F	8.3	-2.1	8.1	11.4	94.8*
COc1ccc(NC(=O)NS(=O)(=O)c2ccc(C)cc2)c(OC)c1	-2.1	-12.1	10.6	4.2	53.5*
COc1ccc(-c2nc3oc4cc(OC)ccc4c(=O)c3c(=O)n2Cc2ccco2)cc1	97.9*	6.5	27.5	4.8	-6.4
O=[N+]([O-])c1ccc(O)c(C=NNc2ccc(S(=O)(=O)O)cc2)c1	71.6	16.4	88.7*	14.5	-3.0
c1ccc(-c2nc(N3CCOCC3)c3ccccc3n2)nc1	3.8	20.0	1.7	/	61.7*
COc1ccc(Nc2nc(-c3ccccc3O)nc3ccccc23)cc1	93.5*	3.4	61.3	6.5	-8.8
Cc1[nH]c2ccccc2c1C=NNc1nncn1N	1.7	/	5.5	11.1	25.4
CN=c1scc(-c2ccc(OC)cc2)n1N=C(C)c1cccnc1	26.3	/	13.8	2.3	43.5*
Cc1ccc(S(=O)(=O)NC(C)CCc2ccccc2)cc1 (centres undefined)	-4.3	31.3*	4.5	0.0	-21.7
COC(=O)C1=C(c2ccc(OC)c(OC)c2)CC2CCC1N2C(=O)NCCNC(C)=O (centres undefined)	2.1	/	6.3	1.5	/
COC(=O)NCc1nc2ccccc2n1C	/	/	/	/	-54.0
O=C(OCCCOC(=O)c1ccc([N+](=O)[O-])o1)c1ccc([N+](=O)[O-])o1	4.0	-3.6	2.1	70.7*	-9.1
Cc1nn(C)c(C)c1NC(=O)Nc1ccc(Cl)c(Cl)c1	89.1	0.1	+	6.3	-1.9
Cn1c(=O)c2[nH]c(NN=C(C#N)C(N)=O)nc2n(C)c1=O	5.6	/	1.0	3.8	-1.8
CCCN1CCCc2cc(CCNC(=O)c3c(F)cccc3F)ccc21	/	/	/	/	54.0*
COc1ccc(NC(=O)C(C)N=C2NS(=O)(=O)c3ccccc32)cc1S(N)(=O)=O (centres undefined)	0.4	-5.8	-0.4	26.1*	12.4
CC1=Nc2ccccc2C1=Cc1sc(=N)n(-c2nccs2)c1O	/	/	/	/	33.0
NC(=O)NC(=O)CC1SC(=NN=C2CSC(=O)N2)NC1=O (centres undefined)	/	/	/	/	73.6*
COc1ccc2nc(N=Nc3ccc(N(C)C)cc3)sc2c1	-4.4	-13.8	-1.7	11.6	14.7
CCCNS(=O)(=O)c1ccc(NC(=O)Cc2cccs2)cc1	4.4	5.4	2.9	/	-12.3
CCCCC[C@@H](C)N1C[C@H](COCc2ccccc2)Oc2cc(N3CCC[C@@H]3COC)ccc2S1(=O)=O	/	8.9	/	/	/
SMILES	Sa ugtP lethal	CCHFV vOTU inh	RN4220 kill	Mtb hypoxia inh	SSB-PriA inh
CCSc1nnc(NC(=O)CSc2nc3c(cnn3-c3ccc(Cl)cc3)c(=O)[nH]2)s1	/	/	/	/	-3.0
CCCCCn1c(=O)c(C(=O)Nc2ccccc2C)c(O)c2ccccc21	30.1	-8.6	-0.9	9.9	-11.5
Cc1nn(-c2ccccc2)c(N2CCCC2)c1C=NNC(=S)Nc1ccc(F)cc1	3.5	/	1.6	-0.2	-14.0
CCNC(=O)C1CCN(c2cc(SCC(=O)NCc3ccc(C)cc3)ncn2)CC1	/	/	/	/	-14.0
Nc1nc(SCc2nnc(SCC(=O)Nc3ccc(S(N)(=O)=O)cc3)n2-c2ccccc2)nc2sc3c(c12)CCC3	/	/	/	/	-4.0
O=C(CSc1nc2ccccc2[nH]1)NN=C/C=C/c1ccccc1[N+](=O)[O-]	97.3*	/	98.2*	1.4	0.8
O=C(COc1ccccc1Cl)Nc1nnc(S(=O)(=O)N2CCCCCC2)s1	21.2	8.0	3.3	3.9	100.2*
CC1CN(S(=O)(=O)c2ccc(C(=O)Nc3nnc(-c4ccc5c(c4)CCCC5)o3)cc2)CC(C)O1 (centres undefined)	98.6*	1.6	98.8*	-0.6	-25.8
